{"source": "PubChem BioAssay (NCATS)", "note": "Values joined by “and” are separate entries in the source; they are usually repeats but may differ in a detail not shown here. Equal values may be shown once. Inconclusive results are not listed. Active and inactive are the calls of the source. Calls follow the shape of the dose curve; as a rule, active = well fitted curve in the direction sought with a large enough effect; inconclusive = small, poorly fitted or top-dose-only effect, or another doubt; inactive = no such curve, though single readings can be large or run the other way. % is scaled to controls: 0 for no effect and ±100 for the full control effect; potency is read from the fitted curve at half-maximal effect.", "data": [{"test": "qHTS Assay for Identifying Gametocytocidal Compounds (AID 743244);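 as to max response: actives lower the fluorescent signal which means gametocytes are killed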", "details": "P. falciparum 3D7 stage III-V gametocytes, alamarBlue, 72 h; max response: hits give low values", "method_in_brief": "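Stage III-V P. falciparum 3D7 gametocytes, 20,000 per well, were exposed to compounds for 72 h at 37C, 5% CO2. AlamarBlue was then added for 24 h and viability was read as fluorescence at Ex 525/Em 598 nm.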", "values": [{"smiles": "CCN(CC)CCOC(=O)c1ccc(N)cc1Cl", "max response": "-6.93% (inactive)"}, {"smiles": "O=P(O)(O)C(Sc1ccc(Cl)cc1)P(=O)(O)O", "max response": "17.7% (inactive)"}, {"smiles": "COc1cc([C@@H]2c3cc4c(cc3C(O[C@@H]3O[C@@H]5COC(c6cccs6)O[C@H]5[C@H](O)[C@H]3O)C3COC(=O)[C@@H]32)OCO4)cc(OC)c1O", "note": "(stereo partly drawn)", "max response": "-13.4% (inactive)"}, {"smiles": "Cc1cc(Nc2ccccc2C(=O)O)ccc1Cl", "max response": "-23.6% (inactive)"}, {"smiles": "c1cnc2cc3c(cc2n1)[C@@H]1CNC[C@H]3C1", "max response": "0.0621% (inactive)"}, {"smiles": "COc1ccc(CCNCC(O)COc2cccc(C)c2)cc1OC", "note": "(stereo not drawn)", "max response": "11.3% (inactive)"}, {"smiles": "CCCCCCCCCCCCCCCC(=O)OC[C@H](O)[C@H]1OC(=O)C(O)=C1O", "max response": "0.191% (inactive)"}, {"smiles": "CC(C)(C)NC(=O)[C@H]1CC[C@H]2[C@@H]3CC=C4C=C(C(=O)O)CC[C@]4(C)[C@H]3CC[C@]12C", "max response": "-20.3% (inactive)"}, {"smiles": "CN(C)CCOc1ccccc1Cc1ccccc1", "note": "(tested in a mixture with another compound)", "max response": "6.62% (inactive)"}, {"smiles": "CC(=O)O[C@H]1CC[C@@]2(C)C(=CC[C@@H]3[C@@H]2CC[C@]2(C)C(c4cccnc4)=CC[C@@H]32)C1", "max response": "-2.25% (inactive)"}, {"smiles": "O=S(O)CNc1ccc(S(=O)(=O)c2ccc(NCS(=O)O)cc2)cc1", "max response": "-0.921% (inactive)"}, {"smiles": "COc1cc2[nH]c(C)c(CCN3CCN(c4ccccc4)CC3)c2cc1OC", "max response": "16.1% (inactive)"}, {"smiles": "O=S(=O)(O)Oc1ccc(C(c2ccc(OS(=O)(=O)O)cc2)c2ccccn2)cc1", "max response": "4.73% (inactive)"}, {"smiles": "CCCOc1ccc2nc(NC(=O)OC)sc2c1", "max response": "-5% (inactive)"}, {"smiles": "OC(CN1CCCCC1)c1cc(-c2ccccc2)on1", "note": "(stereo not drawn)", "max response": "-4.26% (inactive)"}, {"smiles": "CCCCCCCCCCCCCCCC(=O)O[C@@H]1CC(C)=C(/C=C/C(C)=C/C=C/C(C)=C/C=C/C=C(C)/C=C/C=C(C)/C=C/C2=C(C)C[C@@H](OC(=O)CCCCCCCCCCCCCCC)CC2(C)C)C(C)(C)C1", "max response": "1.34% (inactive)"}, {"smiles": "C=C[C@]1(C)C[C@@H](OC(=O)CO)[C@]2(C)[C@H](C)CC[C@]3(CCC(=O)[C@H]32)[C@@H](C)[C@@H]1O", "max response": "11.6% (inactive)"}, {"smiles": "CC1(C)S[C@@H]2[C@H](NC(=O)[C@H](N)c3ccccc3)C(=O)N2[C@H]1C(=O)OCOC(=O)[C@@H]1N2C(=O)C[C@H]2S(=O)(=O)C1(C)C", "max response": "8.04% (inactive)"}, {"smiles": "O=C(O)c1cc2ccccc2c(Cc2c(O)c(C(=O)O)cc3ccccc23)c1O", "max response": "60.7% (inactive)"}, {"smiles": "O=C(CO)[C@@H](O)[C@H](O)[C@H](O)CO", "max response": "0.975% (inactive)"}, {"smiles": "CCCN(CC)C(CC)C(=O)Nc1c(C)cccc1C", "note": "(stereo not drawn)", "max response": "0.657% (inactive)"}, {"smiles": "CO[C@@H]1[C@@H](O[C@@H]2O[C@H](C)[C@@H](O[C@H]3C[C@@](C)(O)[C@@H](OC(=O)CC(C)C)[C@H](C)O3)[C@H](N(C)C)[C@H]2O)[C@@H](CC=O)C[C@@H](C)[C@@H](O)/C=C/C=C/C[C@@H](C)OC(=O)C[C@H]1O", "max response": "4.51% (inactive) and 4.66% (inactive)"}, {"smiles": "C/C=C1\\NC(=O)[C@H]2CSSCC/C=C/[C@H](CC(=O)N[C@H](C(C)C)C(=O)N2)OC(=O)C(C(C)C)NC1=O", "note": "(stereo partly drawn)", "Potency": "590 nM (active)"}, {"smiles": "O=C1O[C@H]2[C@H](O)[C@@H]1OC(O)[C@H]2O", "note": "(stereo partly drawn)", "max response": "-4.25% (inactive)"}, {"smiles": "C[C@H](/C=C/[C@H](C)C(C)(C)O)[C@H]1CC[C@H]2/C(=C/C=C3C[C@@H](O)C[C@H](O)C3)CCC[C@]12C", "max response": "11.6% (inactive)"}, {"smiles": "CCC(=O)Oc1ccc2c(c1)CC[C@@H]1[C@@H]2CC[C@]2(C)[C@@H](OC(=O)CC)CC[C@@H]12", "max response": "-6.54% (inactive)"}, {"smiles": "CN(C(=O)CO)c1c(I)c(C(=O)NCC(O)CO)c(I)c(C(=O)NCC(O)CO)c1I", "note": "(stereo not drawn)", "max response": "-2.64% (inactive)"}, {"smiles": "CCOC(=O)Nc1ccc2c(c1)N(C(=O)CN(C)C)c1ccccc1CC2", "max response": "6.79% (inactive)"}, {"smiles": "C=C1CC2C3CCC4=CC(=O)C=C[C@]4(C)[C@@]3(F)[C@@H](O)C[C@]2(C)[C@@]1(O)C(=O)COC(C)=O", "note": "(stereo partly drawn)", "max response": "-3.67% (inactive)"}, {"smiles": "O=C(OCCO)c1ccccc1O", "max response": "18.8% (inactive)"}, {"smiles": "CCOc1ccc(N=C(C)Nc2ccc(OCC)cc2)cc1", "max response": "-5.06% (inactive)"}, {"smiles": "CCOC(=O)[C@H](CCc1ccccc1)N[C@@H](C)C(=O)N1CC2(C[C@H]1C(=O)O)SCCS2", "max response": "8.21% (inactive)"}, {"smiles": "CCC(C)(C)OC(=O)N[C@@H](Cc1c[nH]c2ccccc12)C(=O)N[C@@H](CCSC)C(=O)N[C@@H](CC(=O)O)C(=O)N[C@@H](Cc1ccccc1)C(N)=O", "max response": "-0.189% (inactive)"}, {"smiles": "Cn1nnnc1SCC1=C(C(=O)O)N2C(=O)[C@@H](NC(=O)[C@H](OC=O)c3ccccc3)[C@H]2SC1", "max response": "10.2% (inactive)"}, {"smiles": "CC(=O)[C@@]1(O)CC[C@H]2[C@@H]3C=C(Cl)C4=CC(=O)CC[C@]4(C)[C@H]3CC[C@@]21C", "max response": "-4.61% (inactive)"}, {"smiles": "COc1ccc(CNCC(O)COc2ccc3[nH]c(=O)ccc3c2)cc1OC", "note": "(stereo not drawn)", "max response": "-1.67% (inactive)"}, {"smiles": "CC#CCC(C)[C@H](O)/C=C/[C@@H]1[C@H]2c3cccc(CCCC(=O)O)c3O[C@H]2C[C@H]1O", "note": "(stereo partly drawn)", "max response": "6.65% (inactive)"}, {"smiles": "CC#CCC(C)[C@H](O)/C=C/[C@@H]1[C@H]2C/C(=C/CCCC(=O)O)C[C@H]2C[C@H]1O", "note": "(stereo partly drawn)", "max response": "11.1% (inactive)"}]}]}
